# Measurements: PubChem BioAssay (NCATS)
# Inconclusive results are not listed. A number with no mark means an inactive call. The source made the active and inactive calls. Calls come from the whole dose curve; as a rule, active = well fitted inhibition curve with a large enough effect; inconclusive = small, poorly fitted or top-dose-only effect; inactive = flat fitted curve, though single readings scatter.
# Test system: MCC-26
# Assay: qHTS assay to identify novel small-molecules to repurpose for Merkel cell carcinoma treatment (AID 1296009); note: nearly all actives have a fitted effect of over 60% in size
# Details: MCC and control cell lines, CellTiter-Glo viability, 72 h; series mostly up to 46 µM; activity change, negative = cytotoxicity: at the top concentration
# Source text: MCC is a rare and aggressive neuroendocrine skin cancer with limited treatment options. Approximately 80% of MCCs have the Merkel cell polyomavirus (MCPyV) DNA integrated into the host genome (virus-positive: VP-MCC) and viral oncogenes drive oncogenesis. The remaining MCCs are virus-negative (VN-MCC) and are caused by UV mutagenesis. To identify novel treatments for VP-MCC and/or VN-MCC we screened three VP-MCC cell lines (WAGA, MKL-1, MKL-2), three VN-MCC cell lines (MCC-13, MCC-26, UISO), and four immortalized, non-transformed control cell lines (HaCaT, HEK293T, CRL7250, NIH-3T3) against ~2,400 compounds in the NCGC Pharmaceutical Collection (NPC) and ~1,900 compounds in the Mechanism Interrogation PlatE (MiPE). Using cell viability as a readout (CellTiter-Glo assay) we found both overlapping and distinct drugs that can be repurposed for the treatment of VP-MCC and VN-MCC.
# A high-throughput screen was conducted in 1536-well white flat bottom plates (Corning) on a Kalypsys robotic system. Cell lines WAGA, MKL-1, MKL-2, MCC-13, MCC-26, UISO, HaCaT, HEK293T, CRL7250, and NIH-3T3 were screened against 2 small molecule annotated drug libraries NPC and MIPE in dose response (8 and 11 pt. respectively) measuring cell viability after 72 hours of incubation. […] A 1,536 pintool (Kalypsys) was used to transfer 23 nL of compound in DMSO to the 1,536-well assay plates. After 72 hr incubation at 37 degree celsius, 2.5 uL of CellTiter-Glo (Promega) was dispensed into each well using a BiorapTR. Plates were incubated at room temperature for 10 min, transferred to a ViewLux (PerkinElmer) and the luminescence was recorded using an exposure time of 2 seconds. Relative luminescence units (RLUs) were normalized to in-plate controls (no cells as a positive (cytotoxicity) control, DMSO as negative control) and the normalized data was processed using NCATS in-house software.
# % is set by controls: 0 for no effect and ±100 for the full control effect; potency is the fitted concentration of half-maximal effect.
SMILES,"activity change, negative = cytotoxicity",Potency
CC1=C(C(=O)O)N2C(=O)[C@@H](N)[C@H]2SC1,5.21% [at 16.1 µM],–
C=C[C@@H]1CN2CCC1C[C@H]2[C@H](O)c1ccnc2ccccc12 (stereo not given in full),-11.3%,–
CC1=NN=C(c2ccc(N)cc2)c2cc3c(cc2C1)OCO3,0.761%,–
CC[C@@H](C(N)=O)N1CCCC1=O,-5.4%,–
CSCC[C@@H](NC(=O)[C@@H](Cc1ccccc1)NC(=O)CNC(=O)CNC(=O)[C@@H](N)Cc1ccc(O)cc1)C(=O)O,0.601%,–
CC(C)(O)C(=O)Nc1ccc([N+](=O)[O-])c(C(F)(F)F)c1,-12.8%,–
O=S(=O)(O)C(F)(F)C(F)(F)C(F)(F)C(F)(F)F,3.33% [at 92.7 µM],–
O=[N+]([O-])c1cc([N+](=O)[O-])c2ccccc2c1,14.8% [at 92.7 µM],–
N#C[C@H](O[C@@H]1O[C@H](CO[C@@H]2O[C@H](CO)[C@H](O)[C@H](O)[C@H]2O)[C@H](O)[C@H](O)[C@H]1O)c1ccccc1,-4.92%,–
COC(=O)c1cncn1C(C)c1ccccc1 (stereo not given),-13.1%,–
CC(O)CN1CCN(CC(=O)[O-])CCN(CC(=O)[O-])CCN(CC(=O)[O-])CC1.[Gd+3] (stereo not given),4.5%,–
CC(C)(C)c1cc(C=C(C#N)C#N)cc(Br)c1O,9.26%,–
C[C@]12CC[C@H]3[C@@H](CCC4=CC(=O)CC[C@@]43C)[C@H]1CC[C@H]2OC(=O)CCC1CCCC1,-7.31%,–
CO[C@H]1CCC(O[C@H]2C[C@H]([C@]3(C)CC[C@]4(C[C@H](O)[C@@H](C)[C@@H]([C@@H](C)C=C(C)C(=O)[C@H](C)C[C@H](C)C(=O)O)O4)O3)O[C@]3(O[C@@H]([C@H]4O[C@@](O)(CO)[C@H](C)C[C@H]4C)C[C@H]3C)[C@H]2C)O[C@H]1C (stereo not given in full),-26.4%,–
O=C(O)c1cc(Oc2ccc(C(F)(F)F)cc2Cl)ccc1[N+](=O)[O-],-2.24%,–
CCCC[N+]1(C)[C@H]2CC(OC(=O)[C@H](CO)c3ccccc3)C[C@H]1[C@H]1O[C@H]12 (stereo not given in full),4.3%,–
CN(C)[C@@H]1C(=O)C(C(N)=O)=C(O)[C@@]2(O)C(=O)C3=C(O)c4c(O)cccc4[C@@](C)(O)[C@H]3[C@H](O)[C@@H]12,4.88%,–
CC(Cc1ccc(O)cc1)NCC(O)c1cc(O)cc(O)c1 (stereo not given),-0.926%,–
COc1ccc2c(c1)[C@]13CCCCC1C(C2)N(C)CC3 (stereo not given in full),-11.2%,–
CC(=O)[O][Hg][c]1ccccc1,–,2.66 µM (active)

SMILES,"activity change, negative = cytotoxicity",Potency
O=c1[nH]c2ccccc2n1C1CCN(Cc2ccc(-c3[nH]c4cc5ncnc5cc4nc3-c3ccccc3)cc2)CC1,-2.88%,–
c1cc2ccc3cccc4ccc(c1)c2c34,-6.45% [at 92.7 µM],–
c1cc2c(cc1[C@H]1OC[C@H]3[C@H]1CO[C@H]3c1ccc3c(c1)OCO3)OCO2,1.12%,–
Oc1ccc2c3c1O[C@H]1c4[nH]c5c(c4C[C@@]4(O)[C@@H](C2)N(CC2CC2)CC[C@]314)C[C@@]1(O)[C@H]2Cc3ccc(O)c4c3[C@@]1(CCN2CC1CC1)[C@H]5O4,4.47%,–
O=C1C(I)=CC(=C(c2cc(I)c(O)c(I)c2)c2ccccc2C(=O)O)C=C1I,16.2%,–
CCCCCCCCCCCCCCCC[N+](C)(C)C,–,26.6 µM (active)
Nc1ccc(Cl)cc1,11.6% [at 92.7 µM],–
CCN(CC)C(=O)c1ccc(C2=CC3(CCNCC3)Oc3cccc(O)c32)cc1,0.388%,–
COc1ccc(C(c2ccc(OC)cc2)C(Cl)(Cl)Cl)cc1,-16.6% [at 92.7 µM],–
C1=C2CCCN[C@H]2[C@@H]2C[C@H]1[C@@H]1CCCCN1C2,-0.931%,–
CCOC(=O)c1c(C(C#N)=CN)c2ccc(Cl)c(Cl)c2n1C,-13.3%,–
O=C(O)COc1ccccc1,7.19%,–
ClC1=C(Cl)[C@]2(Cl)[C@@H]3[C@@H]4C[C@@H]([C@H]5O[C@@H]45)[C@@H]3[C@@]1(Cl)C2(Cl)Cl,9.94% [at 92.7 µM],–
C=C1C[C@H]2[C@H]3CCC(=O)[C@@]3(C)CC[C@@H]2[C@@]2(C)C=CC(=O)C=C12,6.72%,–
COC[C@H]1OC(=O)c2coc3c2[C@@]1(C)C1=C(C3=O)[C@@H]2CC[C@H](O)[C@@]2(C)C[C@@H]1OC(C)=O,-5.32%,–
O=c1[nH]c2ccc(Cl)cc2c(N[C@@H]2CN3CCC2CC3)c1-c1nc2ccccc2[nH]1,–,7.43 µM (active)
CCCCCCCCc1ccc(O)cc1,-36.9% [at 92.7 µM],–
COC(=O)[C@@H](N)CCCN=C(N)N[N+](=O)[O-],1.19%,–
CC(N[C@H]1C[C@H]1c1ccccc1)c1ccc2c(c1)OCCO2 (stereo not given in full),0.613%,–
O=C(N[C@H]1CN2CCC1CC2)c1ccc(Cl)cc1,-0.881%,–
